Experimental data: PubChem BioAssay AID463173 (ICCB-Longwood Screening Facility, Harvard Medical School, 2010)
The campaign covered roughly 52,000 compounds. About 4,300 (8.3%) were called active. Cut-off read from the data, not from the text of the source: active = survival mostly below about 52% (no sharp cut-off); inactive = mostly above about 56%. The sample as a whole holds a higher share of actives than the screen did.

test system: DeltatarO mutant; assay: S. aureus survival, RN4220 and DeltatarO strains – OD600, teichoic acid synthesis inhibitors, primary screen (AID 463173); conditions: S. aureus RN4220 wild type/DeltatarO growth, OD600, 18 h, hits give low values, screened at 18.75 µg/mL (by protocol)

Row | SMILES | survival
1 | COc1ccccc1NC(=O)Cn1c(=O)n(Cc2ccco2)c(=O)c2oc3ccccc3c21 | 67% (inactive)
2 | CSc1nc2sc3c(c2c(=O)n1-c1ccc(C)cc1)CCCC3 | 39% (active)
3 | O=C(COCc1cc(-c2ccc(F)cc2)on1)Nc1cccc(Cl)c1Cl | 46% (active)
4 | CCOC(=O)CSc1nc2sc3c(c2c(=O)n1Cc1ccccc1)CC(C)CC3 (stereo not drawn) | 64% (inactive)
5 | Cc1cc(=O)oc2cc(OCC(=O)NCc3ccco3)ccc12 | 74% (inactive)
6 | Cc1cc(C)c2c(n1)SCC(=O)N2CC(=O)Nc1ccc(C)c(C)c1 | 115% (inactive)
7 | COc1cc(C)c(Cl)cc1S(=O)(=O)NCCc1c(C)[nH]c2ccccc12 | 37% (active)
8 | COc1ccccc1N1CCN(S(=O)(=O)c2c(C)sc3ncn(CC(=O)N(C)c4ccc(Cl)cc4)c(=O)c23)CC1 | 65% (inactive)
9 | CCS(=O)(=O)c1ncc(Cl)c(C(=O)N2CCN(c3cccc(Cl)c3)CC2)n1 | 8% (active)
10 | COc1ccc(C(c2c(C)n(C)n(-c3ccccc3)c2=O)c2c(C)n(C)n(-c3ccccc3)c2=O)cc1O | 84% (inactive)
11 | Cc1ccc(NC(=O)/C(C#N)=C/c2cc(C)n(-c3ccc(F)cc3)c2C)cc1C | 65% (inactive)
12 | CCOC(=O)c1c(C)[nH]c(C)c1S(=O)(=O)N1CCC(C(=O)Nc2ccc(OCC)cc2)CC1 | -1% (active)
13 | Cc1ccc2oc(-c3cc(NC(=O)/C=C/c4ccco4)ccc3Cl)nc2c1 | 40% (active)
14 | Cc1cccc(OCC(=O)N(Cc2ccc(N(C)C)cc2)Cc2ccco2)c1C | 42% (active)
15 | O=c1c2oc3ccccc3c2n(Cc2cccc(F)c2)c(=O)n1Cc1ccco1 | 75% (inactive)
16 | CC(=O)NC(Cc1cccc(C)c1)C(=O)NC1CCN(c2nc(C)cc(C)c2C#N)CC1 (stereo not drawn) | 97% (inactive)
17 | CCn1ccc2c(OCC(=O)Nc3ccc(C(C)=O)cc3)cccc2c1=O | 66% (inactive)
18 | CCOC(=O)C1CCCN(S(=O)(=O)c2cc3c4c(c2)CC(=O)N4CCC3)C1 (stereo not drawn) | 93% (inactive)
19 | CCc1ccccc1Nc1cc(C(=O)NCc2ccc(C)cc2)c2ccccc2n1 | 69% (inactive)
20 | CCOCCCn1c(SCC(=O)NCCCOC)nc2c(sc3ccccc32)c1=O | 126% (inactive)
21 | Cc1ccc(OCCSc2nc3ccc(NC(=O)c4ccco4)cc3s2)cc1 | 84% (inactive)
22 | COc1ccc(C)cc1NC(=O)CCc1c(C)nn(-c2ccc(N3CCCCC3)nn2)c1C | 78% (inactive)
23 | Cc1ccc(C(=O)Nc2onc3c2CCCC3)cc1 | 46% (active)
24 | O=C(Nc1ccccc1C(F)(F)F)c1ccc2oc(=O)c(S(=O)(=O)c3ccc(F)cc3)cc2c1 | 89% (inactive)

Row | SMILES | survival
25 | CCc1ccc(NC(=O)N2CCOc3ccc(Cl)cc32)cc1 | 65% (inactive)
26 | O=C1COc2ccccc2N1Cc1c(F)cccc1Cl | 79% (inactive)
27 | COc1ccc2c(c1)CCc1c(C(=O)Nc3ccc(OC)cc3OC)noc1-2 | 180% (inactive)
28 | CCCC1=Nc2cc(C(=O)NCc3ccc(OC)cc3)ccc2Sc2ccc(C)cc21 | 70% (inactive)
29 | CCOC(=O)c1c(C)n(-c2ccccc2)c2ccc(OC(=O)c3ccccc3Cl)cc12 | 54% (inactive)
30 | COc1ccc(Cn2c(SCC(=O)N3CCN(c4ccc(F)cc4)CC3)nc3ccccc32)cc1 | 47% (active)
31 | Cc1ccc(C(=O)Nc2cccc(-c3nc4ccccc4o3)c2)c(Cl)c1 | 53% (inactive)
32 | Cc1ccc(NC(=O)C2=CC(c3cccs3)=NS(=O)(=O)N2C)cc1 | 83% (inactive)
33 | O=C(CCSCc1cccc(Cl)c1)NCCc1ccc(Cl)cc1 | 76% (inactive)
34 | COc1ccc(-c2noc(CN(C(=O)COc3cc(C)c(Br)c(C)c3)C(C)C)n2)cc1 | 31% (active)
35 | O=C(CSCc1ccc(F)cc1)N1CCN(c2ccccc2F)CC1 | 102% (inactive)
36 | COC(=O)c1ccc2c(=O)n(CCCCCC(=O)NCc3ccc(Cl)cc3)c(=O)[nH]c2c1 | 74% (inactive)
37 | Cc1ccc(C)c(NC(=O)CC2NCCNC2=O)c1 (stereo not drawn) | 79% (inactive)
38 | Cc1ccccc1NC(=O)c1ccc2[nH]c(C)c(C)c2c1 | 123% (inactive)
39 | CN(C)c1ccc(Nc2ncnc3sc4c(c23)CCCC4)cc1 | 106% (inactive)
40 | CCOC(=O)c1ccc(CN(Cc2ccc(Br)cc2)S(=O)(=O)c2cccc(Cl)c2C)cc1 | 84% (inactive)
41 | Cc1cccc(CN2C(=O)c3ccccc3S(=O)(=O)c3ccc(C(=O)OCC4CCCO4)cc32)c1 (stereo not drawn) | 90% (inactive)
42 | CCCCOC(=O)c1ccc(NC(=O)/C(C#N)=C/c2ccc(C)o2)cc1 | 49% (active)
43 | CNC(=O)C1CCC(Cn2c(=O)c3sccc3n(CC(=O)Nc3cc(F)ccc3F)c2=O)CC1 (stereo not drawn) | 79% (inactive)
44 | COc1cc(OC)c(NC(c2nnc(-c3ccccc3)o2)c2ccc(F)cc2Cl)cc1Cl (stereo not drawn) | 61% (inactive)
45 | CSc1ccc(CCNC(=O)c2ccc3c(c2)nc2n3CCC(C)C2)cc1 (stereo not drawn) | 83% (inactive)
46 | CCOC(=O)c1ccc(NC(=O)c2cc(=O)c3cc(CC)ccc3o2)cc1 | 62% (inactive)
47 | Cn1nc(-c2ccc(N3CCCCC3)c(NC(=O)c3ccc(Cl)cc3)c2)c2ccccc2c1=O | 66% (inactive)
48 | CN1C(=O)c2ccccc2Sc2ccc(NC(=O)N3CCN(c4cccc(Cl)c4)CC3)cc21 | 87% (inactive)

Row | SMILES | survival
49 | CSc1nsc(NC(=O)Nc2ccccc2C(F)(F)F)n1 | 13% (active)
50 | CCOC(=O)c1cnc2c(C)c(C)ccc2c1NCCCCCO | 84% (inactive)
51 | Cc1ccc(OCC(=O)Nc2ccc(S(=O)(=O)Nc3cc(C)on3)cc2)c(Br)c1 | 56% (inactive)
52 | CCN1CCN(c2oc(-c3ccc(COc4ccc(OC)cc4)o3)nc2C#N)CC1 | 49% (active)
53 | CCOc1ccc(CCNC(c2nnc(-c3ccccc3)o2)c2ccccc2Cl)cc1OCC (stereo not drawn) | 1% (active)
54 | CCOc1ccc(CNCc2c(C(=O)O)n(Cc3ccc(OC)cc3)c3ccccc23)cc1 | 82% (inactive)
55 | Cc1ccc(Cl)cc1N1CCN(C(=O)C2CCCN(Cc3nc(-c4cccc(Cl)c4)oc3C)C2)CC1 (stereo not drawn) | 66% (inactive)
56 | COc1ccc(CCNC(=O)c2ccc3c(c2)N(Cc2ccccc2C)C(=O)c2ccccc2S3)cc1OC | 118% (inactive)
57 | Cc1cccc(NC(=O)CCNS(=O)(=O)c2ccc3c(c2)CCCC(=O)N3)c1C | 96% (inactive)
58 | Cc1ccccc1COC(=O)c1ccc(-c2nnn(Cc3ccccc3F)n2)cc1 | 54% (inactive)
59 | c1ccc(-c2nc(N3CCCCC3)c3ccccc3n2)cc1 | 96% (inactive)
60 | Cc1ccc(Cn2c(CO)cnc2SCC(=O)Nc2ccc(C)c(Cl)c2)cc1 | -5% (active)
61 | O=C(NCCc1ccccc1)c1ccc2c(c1)N(Cc1ccc(F)cc1Cl)C(=O)CS2 | 55% (active)
62 | COc1cc(Br)c(/C=C(\C#N)c2nc3ccccc3[nH]2)cc1OC | 110% (inactive)
63 | Cc1ccc(-n2nc(CO)c(C(=O)NCC(c3ccccc3)c3ccccc3)n2)cc1 | 90% (inactive)
64 | O=C(CSc1nc2c(c(=O)[nH]1)CCCC2)Nc1ccccc1C(F)(F)F | 58% (inactive)
65 | CCN1C(=O)/C(=C2\C=Cc3ccccc3N2CC)SC1=S | 77% (inactive)
66 | Cn1c(=O)oc2cc(S(=O)(=O)CCC(=O)NCCc3ccccc3)ccc21 | 96% (inactive)
67 | CCN1CCN(c2c(S(=O)(=O)c3ccc(C)c(C)c3)cnc3cc(OC)c(OC)cc23)CC1 | 75% (inactive)
68 | Cc1cc(C)cc(NC(=O)Cn2c(=O)n(CC(=O)NCCc3ccccc3)c(=O)c3ccccc32)c1 | 62% (inactive)
69 | Cc1cccc(NC(=O)c2ccc(-n3cnc4cccnc43)cc2)c1C | 82% (inactive)
70 | O=C(Nc1ccc(F)cc1F)C1CCN(S(=O)(=O)c2ccc3[nH]c(=O)ccc3c2)CC1 | 83% (inactive)
71 | O=c1sc2ccccc2n1CCCOc1ccccc1 | 105% (inactive)
72 | Cc1ccc(CNC(=O)Nc2cc(C(=O)NCc3ccc(C(C)C)cc3)ccc2N2CCCC2)cc1 | 79% (inactive)

Row | SMILES | survival
73 | CCn1c(CNC(=O)C23CC4CC(CC(C4)C2)C3)nnc1SCC(=O)Nc1ccc(F)cc1 | 71% (inactive)
74 | O=C1CSC(=O)N1CCOc1ccc(F)cc1 | 80% (inactive)
75 | CCCSc1ncc(Cl)c(C(=O)Nc2sc3c(c2C(=O)NCCOC)CCCC3)n1 | 92% (inactive)
76 | CCOc1ccc(N2CC(c3nc4ccccc4n3CCOc3ccc(CC)cc3)CC2=O)cc1 (stereo not drawn) | 55% (active)
77 | CC(C)(C)NC(=O)C1CCN(c2nc3ccccc3nc2C(F)(F)F)CC1 | 63% (inactive)
78 | CCCCSCCCNC(=O)c1c[nH]c2ccc(S(=O)(=O)Nc3cccc(OC)c3)cc2c1=O | 90% (inactive)
79 | COc1cccc(NC(=O)CCN2CCN(CCO)CC2)c1 | 158% (inactive)
80 | COc1ccc(Nc2nnc(-n3nc(C)cc3C)c3ccccc23)cc1 | 85% (inactive)
81 | CCc1ccc2[nH]c(=O)c(CN(CCCN3CCOCC3)C(=S)NC)cc2c1 | 88% (inactive)
82 | COc1ccccc1-n1c(=O)n(C)c2c(C(N)=O)nc(-c3cccc(OC)c3OC)nc21 | 83% (inactive)
83 | CCOc1ccc(C(=O)NCc2nc(-c3ccc(Cl)cc3)no2)cc1OCC | 49% (inactive)
84 | COc1cccc(Cn2cc(S(=O)(=O)c3ccc(C)cc3)c(=O)c3cc4c(cc32)OCO4)c1 | 67% (inactive)
85 | CCc1ccc2nc(SCC(=O)N3CC(=O)Nc4ccccc43)c(C#N)cc2c1 | 107% (inactive)
86 | Cc1ccc(C(=O)Nc2nc3nc(C)cc(=O)n3[nH]2)cc1 | 91% (inactive)
87 | O=C(CCCn1c(=O)c2cccn2c2ccc(F)cc21)NCCc1ccccc1 | 47% (active)
88 | Cc1ccc(NC(=O)C(CC(C)C)N2Cc3ccccc3C2=O)cc1F (stereo not drawn) | -5% (active)
89 | COc1ccc(CNC(=O)c2ccc(NC(=O)N3CCSc4ncccc43)cc2)c(OC)c1 | 81% (inactive)
90 | CCOC(=O)c1c(-c2ccccc2)csc1NC(=O)c1nc(S(=O)(=O)CC)ncc1Cl | 11% (active)
91 | Cc1cc(C)c(C#N)c(SCC(=O)Nc2sc3c(c2C#N)CCC(C(C)(C)C)C3)n1 (stereo not drawn) | 75% (inactive)
92 | CCOc1ccccc1NC(=O)C1CCCN(S(=O)(=O)c2c(C)[nH]c(=O)[nH]c2=O)C1 (stereo not drawn) | 88% (inactive)
93 | CCc1ccccc1NC(=O)c1cc2sc(Cl)cc2n1CC | 77% (inactive)
